Bioassay records as filed in PubChem.
The list is not random: actives were taken first. Their share in the collection is about 1.1%.
NCOA3 inh: inhibits human SRC3 coactivator; AID 588352; inhibition, % at 3.6 µM; HEK293 GAL4-SRC3 luciferase reporter, luminescence; 360,000 compounds, 0.17% hits;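 active = inhibition above a per-campaign cutoff, the mean of all compounds plus 3 SD, cut at about 60% in these data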;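 also: 0% = DMSO-treated cells and 100% = gossypol-treated cells at 36 µM; higher means less SRC3-driven luciferase light from the GAL4 reporter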
NR2F2 inh: blocks human COUP-TFII nuclear receptor; P24468; HEK293T NGFI-A luciferase reporter, luminescence; inhibition, % at 8.6 µM; 370,000 compounds, 0.7% hits; AID 686940;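 active = inhibition above a per-plate cutoff, mean inhibition of test wells between control levels plus 3 SD, cut at about 38% in these data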;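 also: cells cotransfected with COUP-TFII expression vector driving the NGFI-A reporter; 0% = median of COUP-TF2 test wells and 100% = reporter-only cells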
NCOA1 inh: inhibitors of human steroid receptor coactivator 1 (SRC1); 360,000 compounds, 0.12% hits; inhibition, % at 3.6 µM; HEK293 GAL4-SRC1 luciferase reporter, luminescence;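 active = inhibition above the campaign mean plus 3 SD, with each screening campaign given its own cutoff, cut at about 60% in these data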;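 also: 0% = DMSO treated cells and 100% = gossypol at 36 µM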
GalR3 antag: antagonists of human GalR3; HEK293 GalR3-CNG cAMP membrane potential fluorescence; galR3 body fused to GalR1 C-terminus; 360,000 compounds, 0.44% hits; O60755; inhibition, % at 3 µM;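 active = inhibition above the screen-wide average plus 3 SD, cut at about 13% in these data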;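 also: forskolin and galanin both at EC90 stimulate the cells; cAMP rise reported by CNG channel membrane potential dye signal; 0% = forskolin plus galanin with DMSO and 100% = forskolin alone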
LRH-1 inv ag: suppresses constitutive activity of human LRH-1. HEK293T StAR-luciferase reporter, LRH-1 transfected, 24 h. inhibition, % at 3.6 µM. 360,000 compounds, 0.13% hits. AID 602396;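 active = inhibition above the mean inhibition of all tested compounds plus 3 SD, cut at about 73% in these data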;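 also: 0% = DMSO wells and 100% = reporter-only cells lacking LRH-1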
Target sequence (O00482 whole entry, looked up): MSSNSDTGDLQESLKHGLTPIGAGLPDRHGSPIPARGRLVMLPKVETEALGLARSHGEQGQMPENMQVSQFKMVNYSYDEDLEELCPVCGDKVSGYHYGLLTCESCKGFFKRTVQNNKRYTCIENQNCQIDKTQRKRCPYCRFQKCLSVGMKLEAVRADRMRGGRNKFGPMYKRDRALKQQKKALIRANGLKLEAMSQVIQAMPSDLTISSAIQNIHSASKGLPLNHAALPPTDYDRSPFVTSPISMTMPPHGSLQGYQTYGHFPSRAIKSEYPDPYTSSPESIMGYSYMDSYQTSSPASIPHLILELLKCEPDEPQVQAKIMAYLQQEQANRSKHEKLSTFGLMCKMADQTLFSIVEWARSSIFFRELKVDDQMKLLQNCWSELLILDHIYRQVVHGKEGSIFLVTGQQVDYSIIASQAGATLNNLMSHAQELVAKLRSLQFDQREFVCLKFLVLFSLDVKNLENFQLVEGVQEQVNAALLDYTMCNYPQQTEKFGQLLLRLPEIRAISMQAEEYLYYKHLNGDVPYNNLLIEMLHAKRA
SRC2 inh: inhibits human steroid receptor coactivator 2; HEK293 GAL4-SRC2 luciferase reporter, luminescence; inhibition, % at 9 µM; 370,000 compounds, 0.17% hits; AID 651957;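 active = inhibition above the mean inhibition of all tested compounds plus 3 SD, set per campaign, cut at about 52% in these data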;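 also: 0% = DMSO treated cells and 100% = cells given Gossypol at 36 µM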
VP16 Luc counter: counter-screen for COUP-TFII antagonists: inhibitors of VP16; HEK293 Gal4-VP16 luciferase reporter, luminescence; inhibition, % at 8.5 µM; AID 687007; 2,500 compounds, 25% hits; shares compounds with NR2F2 inh; in the data active = inhibition above about 13%
NR2F2 inh conf: COUP-TFII (NR2F2) inhibition, confirmation assay; shares compounds with NR2F2 inh; HEK293 NGFI-A luciferase reporter, luminescence; inhibition, % at 8.5 µM; 2,500 compounds, 45% hits;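 active = mean inhibition over three repeats above a set limit taken from the earlier primary screen, cut at about 38% in these data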;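 also: 100% = cells given the luciferase reporter alone without the COUP-TF2 vector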
Active calls of the source: *; nt = no result given; ! = not confirmed by another sample.

SMILES	NCOA3 inh	NR2F2 inh	NCOA1 inh	GalR3 antag	LRH-1 inv ag	SRC2 inh	VP16 Luc counter	NR2F2 inh conf
CC(=O)Nc1ccc(NC(=O)c2nc(S(=O)(=O)Cc3ccccc3)ncc2Cl)cc1	-53	-36	-44	-6	-18	-10	nt	nt
NCCCNc1nc(N)c([N+](=O)[O-])c(NC2CCCCC2)n1	44	41*	38	-15	47	-22	-26	24
COc1ccc(CNC(=O)c2cc(S(=O)(=O)N3CCCCC3)ccc2Cl)cc1OC	6	51*	12	-4	37	1	2	33
CCN(CC)S(=O)(=O)c1cccc(NC(=O)c2ccc(-n3nc(C)cc3C)cc2)c1	25	65*	13	-12	16	14	9	33
Cc1c(CCC(=O)N[C@@H](C)C(=O)O)c(=O)oc2cc3oc4c(c3cc12)CCCC4	1	47*	9	-11	5	67*	33*	36
N#Cc1ccc(Cn2ccc3ccc(-c4ccc5ccn(C(=O)C6CCCCC6)c5c4)cc32)cc1	nt	10	nt	nt	nt	24	nt	nt
O=C(c1cc(S(=O)(=O)N2CCN(c3ccccc3)CC2)ccc1Cl)N1CCCC(C(F)(F)F)C1 (configuration not stated)	29	46*	4	-5	31	33	2	32
Cc1ccc(NCC(=O)Nc2cccc(F)c2)cc1S(=O)(=O)N1CCCCCC1	13	46*	11	-3	20	38	-4	7
FC(F)(F)c1ccccc1NC(=S)OCCN1CCCC12CCC(c1ccccc1)CC2 (configuration not stated)	nt	24	nt	nt	nt	nt	nt	nt
C[C@H]1COc2cc(Br)ccc2S(=O)(=O)N1Cc1cn(Cc2ccccc2)nn1	nt	0	nt	nt	nt	2	nt	nt
CC(C)(C)c1ccc(-c2nnc3sc(-c4ccccn4)nn23)cc1	-2	41*	-5	3	-1	21	-23	52*
Cc1nn(-c2ccccc2)c2sc(C(=O)NCCc3ccccc3)cc12	nt	-18	nt	nt	nt	0	nt	nt
Cc1cccc(N2CCN(C(=O)C3CCC(CNS(=O)(=O)c4cccs4)CC3)CC2)c1C (configuration not stated)	4	51*	-4	-7	2	-3	6	32
CCn1c(COc2ccc(Cl)cc2)nnc1SCC(=O)Nc1ccc(Oc2ccccc2)cc1	nt	34	nt	nt	nt	23	nt	nt
CCc1nc2ccc(C(=O)Nc3cc(-c4ccccc4)ccc3OC)cn2c1N(C)Cc1ccc(OC)cc1	-28	8	-1	4	-11	-8	nt	nt
COc1cc(NC(=O)C2CCCN(S(=O)(=O)c3cccc4cccnc34)C2)cc(OC)c1 (configuration not stated)	nt	-4	nt	nt	nt	1	nt	nt
COCCCNC(=O)C[C@H]1C[C@@]2(C(=O)OC)C(=C[C@H](COCc3ccccc3)O[C@@H]2C)N(Cc2ccccc2)C1=O	nt	-10	nt	nt	nt	6	nt	nt
Cc1ccc(OCCN2CCN(C(=O)CCC(=O)Nc3nnc(C(C)C)s3)CC2)cc1	20	41*	8	-3	25	17	-6	22
Cc1ccc2nc(-c3ccc(NC(=O)CSc4nnc(-c5cc(-c6ccc(F)cc6)n[nH]5)n4N)cc3)sc2c1	nt	-26	nt	nt	nt	-42	nt	nt
Cc1ccn(CC(=O)N2CCCC(C(=O)c3cccc4ccccc34)C2)n1 (configuration not stated)	-3	20	-20	4	8	4	nt	nt
CC(C)Cc1ccc(C(C)C(=O)Nc2nccs2)cc1 (configuration not stated)	8	2	5	-6	2	-6	nt	nt
Cc1cc(C)n2c(Nc3ccc4c(c3)OCCO4)c(-c3cc4ccccc4o3)nc2n1	nt	51*	nt	-3	43	37	-26	-16
CC1=C/C(=N\OS(=O)(=O)c2ccccc2)C(C)=CC1=O	53	nt	-25	nt	57	nt	nt	nt
O=C(Nc1nc2ccccc2[nH]1)c1ccc(F)cc1	-54	-61	-127	-8	-136	-96	nt	nt
COc1ccc(CC2CCN(c3ncnc4sccc34)CC2)cc1	nt	68*	nt	nt	nt	nt	-3	59*
SMILES	NCOA3 inh	NR2F2 inh	NCOA1 inh	GalR3 antag	LRH-1 inv ag	SRC2 inh	VP16 Luc counter	NR2F2 inh conf
Cc1cccn2cc(-c3ccc(NC(=O)Cc4ccccc4)cc3)nc12	-16	54*	7	nt	-11	0	0	-16
COc1ccc(S[C@]2(C(=O)NCC(C)C)CC(=O)N[C@@H]2c2ccc(OC)cc2)cc1	nt	4	nt	nt	nt	-7	nt	nt
CC[n+]1ccc(/C=C/c2c[nH]c3ccccc23)cc1	38	51*	28	-5	47	16	4	28
NC(=S)N/N=C1\CCSc2ccc(Cl)cc21	34	37*	29	-8	23	14	-1	33
Cc1ccc(NC(=O)C2CC3CCC2C3)c(C)c1 (configuration not stated)	nt	-12	nt	nt	nt	nt	nt	nt
Cc1occc1-c1nnc(SCC(=O)NCCc2ccccc2)o1	-13	-24	-33	0	-17	-37	nt	nt
O=c1c2ccccc2nc2n1C(CSCc1ccc(Cl)cc1)CS2 (configuration not stated)	8	42*	18	-4	4	23	2	14
CCCN1CCN(C(=O)c2cc(COc3ccc4ncccc4c3)on2)CC1	14	31	21	-10	10	16	nt	nt
CCCCCCCCNS(=O)(=O)/C=C/c1ccccc1CNC(=O)OC(C)(C)C	nt	-18	nt	nt	nt	-23	nt	nt
CC(=O)c1c(C)[nH]c(C(=O)Nc2ccccc2C)c1C	nt	-6	nt	nt	nt	nt	nt	nt
CN(C)S(=O)(=O)Oc1ccc(C(=O)Nc2cccc(C(F)(F)F)c2)cc1	9	54*	11	-3	1	-1	-20	16
CC[n+]1c(C=C2C=C(C)OC(C)=C2)sc2ccccc21	68*	77*	53	-3	76*	-58	12	64*
COC(=O)[C@]12C[C@H](CC(=O)N3CCN(C(=O)C4CC4)CC3)C(=O)N(Cc3cccc4ccccc34)C1=C[C@H](C1CCCC1)O[C@@H]2C	nt	19	nt	nt	nt	5	nt	nt
COc1ccc(CN(C)C(=O)c2cccc(S(=O)(=O)N3CCN(c4ccccc4)CC3)c2)c(OC)c1OC	14	41*	13	-6	13	5	8	37
Cc1ccc2oc(/N=C(\N)NC(=O)C(C)(C)C)nc2c1	86*	93*	83*	4	83*	81*	88*	105*
Cc1cc2nc(C3CCCN(C(=S)Nc4ccccc4C)C3)[nH]c2cc1C (configuration not stated)	7	45*	14	-7	15	21	-34	-7
CCOc1ccc(/C=C2/SC(=S)N(CCC(=O)Nc3ccc(C(=O)O)cc3)C2=O)cc1	5	2	-1	-3	5	-6	nt	nt
CN(c1ccccc1)S(=O)(=O)c1ccc(C(=O)Nc2cccc(S(=O)(=O)N3CCOCC3)c2)cc1	12	56*	19	-5	20	8	0	43*
